# Screening results deposited in PubChem by several laboratories.
# Efflux pump inh – blocks antifungal efflux pumps in multiplex yeast assay | inhibition, % at 10 µM | S. cerevisiae Candida pump triplex, Nile Red efflux | AID 485275 | 0.44% of 330,000 active;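 active = plate passing quality check with inhibition over a set limit, or well fluorescence over plate mean plus 4 SD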;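 note: Nile Red retained in pooled yeast measured as flow cytometry median fluorescence; 0% = buffer negative control and 100% = Enniatin B positive control; higher means more Nile Red kept so more efflux inhibition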
# A1 inh – inhibitors of the anti-apoptotic protein A1, read as caspase activation; MEF A1-2A-BIM cells, Caspase-Glo 3/7 luminescence, 3 h; percent of clofoctol response, vehicle zero; caspase activation, % (test concentration not listed); 0.066% of 330,000 active; AID 2462;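 active = over half of replicate activation scores above 10%, or exactly half above 10 with the replicate mean above 10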
# TAG inh – triacylglycerol accumulation inhibition; 0.66% of 230,000 active; H9c2 cells, Nile Red lipid (TAG) fluorescence; cells loaded with 200 µM oleic acid; inhibition, % at 12.5 µM; AID 651582;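 active = pattern-corrected inhibition of lipid staining of at least 50% with the nuclear-stain viability signal not falling by more than 50%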;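 note: 0% = DMSO wells and 100% = triacsin C control wells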
# GC-B act – GC-B (human) receptor activation; activation, % at 10 µM; 0.11% of 370,000 active; AID 1920062; HEK293-GC-B cells, CNP EC30, cGMP TR-FRET; 0% at EC30 CNP, 100% saturating CNP;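 active = activation at 10 µM reaching about 35% in either raw or pattern-adjusted values, limit read from the data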
# HSV augment – HSV replication enhancement; HSV replication augmentation in cells, fold increase; maximum fold increase; 0.005% of 220,000 active; AID 1956; in the data active = maximum fold increase above about 1.5; tested in PC3 cells
# NPR1 activator – GC-A (human) enzyme activation | activation, % at 10 µM | P16066 | HEK293 GC-A cells, cGMP TR-FRET, EC30 ANP; 0% at EC30 ANP, 100% saturating ANP | 0.14% of 370,000 active; in the data active = activation above about 40%
# * marks the source's active call; other numbers are inactive results; i = inactive; x = not tested or not shown. This is a sample that favours compounds with a hit; in the whole collection about 1% have one here.
SMILES,Efflux pump inh,A1 inh,TAG inh,GC-B act,HSV augment,NPR1 activator
CN1CCN(c2ccccc2NC(=O)c2ccc([N+](=O)[O-])o2)CC1,0,-2,54*,x,x,x
COc1ccc(/C=C2/C(=O)N(c3c(F)c(F)c(F)c(F)c3F)N=C2C)cc1,0,0,x,24,x,46*
CCCS(=O)(=O)c1c(S(=O)(=O)CCC)c2ccc(C(N)=O)cn2c1C(=O)c1ccc(OC)cc1,0,0,2,56*,i,39
O=C(CN1C(=O)CCSc2ccccc21)Nc1cccc(Cl)c1F,x,x,x,-18,x,-13
CC(=NNc1nc2ccccc2s1)c1ccncn1,x,x,64*,-18,x,-31
Nc1ccc(C(=O)n2c3ccccc3c3ccccc32)cc1,0,0,x,-9,i,50*
CC1C/C(=C/c2ccco2)C(=O)/C(=C/c2ccco2)C1 (centres undefined),1,1,x,x,i,x
CCc1ccc(C2C3=C(CC(C)(C)CC3=O)Nc3c2c(=O)[nH]c2nc(C)nn32)cc1 (centres undefined),0,6.1*,x,-1,i,1
CC(C)CN1C(=O)[C@@]2(CC(=O)N(C)C2c2ccccc2)c2cc(-n3cc(-c4ccccc4)nn3)ccc21 (some centres undefined),x,x,x,12,x,3
CCOc1ccc(N=Nc2ccc(O)c3ncccc23)cc1,0,-1,x,0,x,1
Cc1nnc(NC(=O)CSc2nc3ccccc3o2)s1,0,0,x,0,i,2
Cc1[nH]c2ccccc2c1/C=N/Nc1nc2ccccc2[nH]1,0,-1,64*,-8,i,-2
COc1ccc(NC(=O)NNC(=O)CCn2nc(C)c([N+](=O)[O-])c2C)cc1OC,x,x,x,0,x,-1
Cc1cccc(NC(=O)c2ccccc2O)c1C,0,-2,x,0,i,2
CCOC(=O)Cn1ccc(NC(=O)COc2ccc(F)cc2F)n1,0,1,x,-3,x,41*
O=C(Nc1nc(-c2ccccn2)cs1)c1cccc(-n2cnnn2)c1,0,0,73*,-4,x,2
Cc1ccc(NC(=S)N(CCN(C)C)Cc2cccs2)c(C)c1,0,0,1,1,i,2
COc1cccc(/C=N/NC(=O)c2cc3c(OC)ccc(OC)c3[nH]2)c1O,0,2,x,1,x,3
Cc1cccc2c(=O)n3c(cc12)-c1[nH]c2ccccc2c1CC3,x,x,28,35*,x,38
Cc1cc(NC(=O)CCC(=O)N(Cc2ccco2)C(C(=O)NC2CCCC2)c2ccccc2F)no1 (centres undefined),0,0,x,-1,x,2
CC(=O)c1cc(-c2ccccc2)n(CC(=O)NCc2ccc(Cl)cc2)c1C,x,x,x,-6,x,-4
Cc1ccc(Nc2c(-c3ccco3)nc3nc(C)cc(C)n23)cc1,0,-2,-4,13,i,68*
COCc1nnc(NC(=O)COc2ccc3c(c2)OCO3)s1,0,0,x,5,x,3
COc1ccc(NC(=O)c2cc(-c3cc(Cl)ccc3OC)n[nH]2)cc1OC,x,x,21,53*,x,45*
COC(=O)[C@]12C[C@H](CC(=O)NCc3cccc(C(F)(F)F)c3)C(=O)N(Cc3ccccc3)C1=C[C@H](COCc1ccccc1)O[C@@H]2C,x,x,x,3,x,-7
SMILES,Efflux pump inh,A1 inh,TAG inh,GC-B act,HSV augment,NPR1 activator
CCCCCCC(=O)NC1CCCCN(Cc2ccccc2C)C1=O (centres undefined),x,x,x,1,x,3
CN1CCN(C2=C(Cl)C(=O)c3ccccc3C2=O)CC1,x,x,58*,-5,x,3
COC(=O)C1(C)NCCc2c1[nH]c1ccccc21 (centres undefined),0,1,x,-1,x,7
CC(C)[C@@H]1CC[C@@H](C)C[C@H]1OC(=O)C[n+]1cc(-c2ccc(Cl)cc2)n2c1CCCCC2,0,0,80*,-2,i,-6
CCOC(=O)c1cccc(NC(=O)CN(C)S(=O)(=O)c2ccc(C)c(C)c2)c1,x,x,x,0,x,-2
COC(=O)[C@@]12CCCCC=C1N(CCc1ccc(Cl)cc1)C(=O)[C@H]2CC(=O)NCC12CC3CC(CC(C3)C1)C2,x,x,x,-1,x,0
COc1ccc(-c2cc(C(=O)NCCN3CCOCC3)c3ccccc3n2)cc1OC,0,2,16,2,x,-2
COc1ccc(-c2nc(N/N=C(\C)c3ccc(O)cc3)c3ccccc3n2)cc1,0,-1,55*,-9,i,6
